Data as given in article PMC5540273 (PLoS ONE, 2017).

Assays:
Settings in all cases: concentration: 1 μM, replicates: in singlicate; n = 1
AAK1 = tested on: AAK1
ABL1-nonphosphorylated = tested on: ABL1-nonphosphorylated
ABL1-phosphorylated = tested on: ABL1-phosphorylated
ABL2 = tested on: ABL2
ACVR1B = tested on: ACVR1B
ACVR1 = tested on: ACVR1
ACVR2A = tested on: ACVR2A
ACVR2B = tested on: ACVR2B
ACVRL1 = tested on: ACVRL1
ADCK3 = tested on: T1, ADCK3
T1 construct: gene CABC1

ADCK4 = tested on: ADCK4
AKT1 = tested on: AKT1
AKT2 = tested on: AKT2
AKT3 = tested on: AKT3
ALK = tested on: ALK
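Also: KINOMEscan kinase panel screen.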

Row | SMILES | %Inh (AAK1) | %Inh (ABL1-nonphosphorylated) | %Inh (ABL1-phosphorylated) | %Inh (ABL2) | %Inh (ACVR1B) | %Inh (ACVR1) | %Inh (ACVR2A) | %Inh (ACVR2B) | %Inh (ACVRL1) | %Inh (ADCK3) | %Inh (ADCK4) | %Inh (AKT1) | %Inh (AKT2) | %Inh (AKT3) | %Inh (ALK)
1 | CC[C@@H]1CO[C@H](C(=O)Nc2ccccc2)CN1c1cc(-c2ccc3c(N)n[nH]c3c2)nc(NC)n1 [GSK2376236] | 19% | 0% | 0% | 0% | 0% | 0% | 0% | 0% | 0% | 27% | 12% | 0% | 15% | 0% | 0%
2 | NS(=O)(=O)c1cccc(N/C=C2\C(=O)Nc3ccc(S(=O)(=O)Cc4c(Cl)cccc4Cl)cc32)c1 [GSK398099] | 31% | 0% | 0% | 14% | 0% | 0% | 0% | 0% | 0% | 1% | 18% | 0% | 25% | 0% | 8%
3 | COC(=O)c1cccc(NC(=O)NC2CCN(c3ccnc(Nc4ccc(OC)cc4)n3)C2)c1 (stereo not shown) [GSK1379746] | 18% | 0% | 0% | 13% | 0% | 41% | 0% | 0% | 0% | 18% | 52% | 0% | 11% | 0% | 20%
4 | COc1ccc(Nc2nccc(N3CCC(NC(=O)c4cc5ccccc5s4)C3)n2)cc1 (stereo not shown) [GSK1379738] | 73% | 0% | 0% | 1% | 0% | 0% | 0% | 0% | 0% | 0% | 37% | 0% | 5% | 0% | 25%
5 | O=c1cc(N2CCOCC2)nc2n(Cc3cccc(Cl)c3Cl)c3ccccc3n12 [GSK2299009] | 31% | 0% | 0% | 16% | 0% | 0% | 0% | 0% | 6% | 13% | 36% | 0% | 21% | 0% | 25%
6 | COC(=O)C(NC(=O)NC1CCN(c2ccnc(Nc3ccc(F)cc3)n2)C1)c1ccccc1 (stereo not shown) [GSK1379712] | 5% | 0% | 0% | 0% | 0% | 4% | 0% | 11% | 0% | 0% | 22% | 0% | 0% | 0% | 19%
7 | O=c1cc(N2CCOCC2)nc2n(Cc3ccccc3F)ccn12 [GSK2297428] | 5% | 0% | 0% | 8% | 0% | 0% | 0% | 0% | 0% | 13% | 8% | 0% | 0% | 0% | 0%
8 | COc1cc2ncnc(Nc3cccc(Br)c3)c2cc1OC.Cl [GI230329] | 13% |  |  | 18% | 0% | 0% | 0% | 0% | 0% | 19% | 52% | 0% | 0% | 16% | 0%
9 | CCc1ccc(-c2ccc3c(c2)-c2n[nH]cc2S(=O)(=O)N3C)cc1 | 15% | 26% | 0% | 0% | 0% | 0% | 13% | 22% | 0% | 9% | 0% | 3% | 0% | 0% | 0%
10 | COC(=O)c1cccc(NC(=O)NC2CCN(c3ccnc(Nc4ccc(F)cc4)n3)C2)c1 (stereo not shown) [GSK1379725] | 0% | 0% | 0% | 5% | 0% | 0% | 0% | 0% | 0% | 4% | 23% | 0% | 0% | 0% | 17%
11 | Nc1ncnc2occ(-c3ccc4c(c3)CCN4C(=O)Cc3cc(F)ccc3F)c12 [GSK2645446] | 53% | 27% | 3% | 13% | 0% | 0% | 0% | 0% | 0% | 8% | 0% | 0% | 0% | 0% | 0%
12 | CN1c2ccc(-c3ccc(C(N)=O)cc3)cc2-c2[nH]ncc2S1(=O)=O | 39% | 36% | 9% | 0% | 3% | 0% | 8% | 16% | 16% | 0% | 3% | 3% | 0% | 0% | 30%
13 | CCn1c(-c2ccccc2)nc2cnccc21 [SB-733416] | 0% | 0% | 13% | 5% | 0% | 23% | 20% | 15% | 10% | 8% | 0% | 0% | 14% | 0% | 36%
